Test results taken from ChEMBL document CHEMBL4513216, “Probing the Open Global Health Chemical Diversity Library for Multistage-Active Starting Points for Next-Generation Antimalarials” (ACS Infect Dis, 2020).
The campaign covered roughly 65,000 compounds. About 2,100 (3.2%) showed an effect of 50% or more. The median lay at about -52%. What follows is part of a selection rich in strong results, with near analogues and random picks from the rest.

The molecules below were run on Plasmodium falciparum (assay: Screen against P. falciparum Asexual Blood Stage (ABS), at 5uM). Conditions: tested at 5 uM.
Assay type: functional, Dd2

Structure (SMILES)	INHIBITION [%]
Cc1nnc2n1CCN(C(C(=O)NC1CC1)c1ccc(F)cc1)C2 (centres undefined)	-127
c1ccc(-n2cc(CN3CCCC3Cn3cncn3)nn2)cc1 (centres undefined)	-14
CN1CCOC(CNC(=O)C2(c3cccc(C(F)(F)F)c3)CCCC2)C1 (centres undefined)	55.9
Nc1ncccc1C(=O)NCc1cccc(Br)c1	-72
CCOc1ccc(C2CCCN2C(=O)NCCn2ccnc2)cc1 (centres undefined)	36.1
Cc1nc(C2CCCN2Cc2nnc(C3CC3)o2)no1 (centres undefined)	-171
COCc1nn(CC2CC2)c2c1CN(Cc1ccco1)CC2	-53.2
CN(CCC#N)C(=O)Cn1nnnc1C(C)(C)C	-112
COc1ccc(CNCC2CC2)cc1F	-75.5
CCCS(=O)(=O)N1C[C@@H]2CN(Cc3cnn(C)c3)CCO[C@@H]2C1	-67.3
OCC1CCN(C[C@@H]2CN(C3Cc4ccccc4C3)C[C@@H]2CO)CC1	66.4
CSc1ccc(C(C(=O)O)N2CCC(CO)CC2)cc1 (centres undefined)	-79.3
CCC1(CNCc2ncc[nH]2)CCCC1	67
Cc1[nH]c(=O)[nH]c(=O)c1CN1CCCC(CCc2ccccc2F)C1 (centres undefined)	-26.5
CCCc1nc(N2CCCN(c3ncccn3)CC2)c2cnn(C)c2n1	-2.15
O=C(NC[C@H]1OC[C@@H](NC2CCC2)[C@@H]1O)Nc1ccccc1	-141
CN(C)[C@@H]1C[C@@H](CO)N(C(=O)Nc2ccc(SC(F)(F)F)cc2)C1	7.77
O=C(c1cnco1)N1CCC(Cc2ccc3ncccc3c2)CC1	67.4
CN(C)C(=O)c1cccc(CN2CCN(CCO)CC2)c1	61
Fc1ccc(CN2CCc3ncnc(C4CCOC4)c3CC2)cc1 (centres undefined)	-78.8
CC(C)c1nnc(CN2CCCC(Cn3cncn3)C2)o1 (centres undefined)	53.1
COc1ccc(-c2cnc(N)nc2C2CCCNC2)cc1 (centres undefined)	-91.8
CN(C)CC1(O)CCN(Cc2cnc3c(-c4ccccc4)cnn3c2)C1 (centres undefined)	65
CC1CCN(c2nc3c(cnn3-c3ccccc3)c(=O)[nH]2)CC1	-6.59
CC(C)n1nc(CN(C)C)c2c1CN(C(=O)CC1CC1)CC2	-91.2
COc1cccc(OCCNCc2ccccc2)c1	34.7
COc1ccc(F)c(F)c1CN1CC(=O)N(c2ccccc2C)CC1C (centres undefined)	30.6

Structure (SMILES)	INHIBITION [%]
CCO[C@H]1CC[C@H]2[C@H]1OCCN2C(=O)c1nn(C)c2ccccc12	-77.6
CN1C(=O)CCC12CCC(NCc1ccsc1)CC2 (centres undefined)	-30.4
CCOc1ccc(C(=O)N2CCCC2c2c(C)nn(C)c2Cl)cn1 (centres undefined)	-37.6
COCC1CC2(CCN(CC3CC3)CC2)CN1Cc1csc(C)n1 (centres undefined)	53.4
O=C(C[C@@H]1COC[C@H]2CN(CC3CCOCC3)C[C@@H]12)N1CCCCO1	-22.4
CCCc1cc(CNC2CCN(c3cc(C)nc(N)n3)CC2)on1	-44.2
C1CCC(NCCN2CCOCC2)C1	-99.9
NCCc1nc(N(Cc2nccs2)C2CC2)c2ccccc2n1	-53.9
C[C@@H]1CN(c2nc3c(cc2C(N)=O)CCC3)CC[C@@]1(O)C1CCC1	-80.6
c1ccc(COC[C@H]2CC[C@H]3[C@H](CCN3Cc3ccccn3)O2)nc1	-2.2
c1cncc(COCc2nnc3n2CCN(Cc2ccsc2)C3)c1	-113
CC(NC(=O)NCCCc1n[nH]c(N)c1C#N)c1cccc(Cl)c1 (centres undefined)	0.414
CSC1(CNC(=O)NC(C)c2ccc(F)cc2)CCOCC1 (centres undefined)	-162
O=C(CO[C@@H]1CC[C@H]2[C@H]1OCCN2Cc1ccccn1)N1CCCC1	-59.6
Cc1nc(CN2CCCC(N(C)Cc3nccn3C)C2)no1 (centres undefined)	-29.4
N#Cc1ccccc1N1CCN(C(=O)NCC(=O)N2CCCC2)CC1	-1.82
O=C(NCC1CCN(Cc2cc3ccccc3[nH]2)C1)C1CCCCC1 (centres undefined)	8.98
COc1c(CNC2CCOc3c(Cl)cccc32)c(C(C)C)nn1C (centres undefined)	-60.2
COc1cc(-c2cccc3c2OC(CN)C3)ccc1O (centres undefined)	38
CSc1ccc(-c2nc(CN3C[C@@H](C)NC[C@@H]3C)c(C)o2)cc1	-61.5
c1coc(CN2CCC3(CCOCC3COCC3CC3)CC2)c1 (centres undefined)	62.3
CCc1n[nH]c(C(=O)N2CCN(c3ccc4ccccc4c3)CC2)c1C	-8.02
CC(C)c1nccc(CN2CCC(O)(CN3CCCCC3)C2)n1 (centres undefined)	32.8
Cc1ccc(CC(=O)NCC(O)c2cccc(C(F)(F)F)c2)cn1 (centres undefined)	-58.1
Cc1cc2c(c(-c3cncc(C(=O)N4CCCC4)n3)c1)OC(CN)C2 (centres undefined)	4.12
Cc1nn(C)c2nc(N3CCNC(=O)C3Cc3ccccc3)sc12 (centres undefined)	-81.9
CCOc1cc(C(=O)N2CCCC2)cc2occc12	-69.7
